In all, about 150,000 compounds went through this assay and about 540 (0.36%) showed an effect of 50% or more. This is one part of a sample in which strong results are shown more often than they occur.

This assay concerns Plasmodium falciparum. The assay can be described thus: Primary screen in NF54 nanoGlo assay, in single point, at 2uM, 72h; a lower Z score goes with more inhibition. It is filed as functional, Erythrocyte. The following applies: timepoint 72 hour.
`CN(CC(C)(CO)CO)C(=O)c1ccsc1`: the “% Inhibition” value is given as 6% and the Z score was -0.9.
`COc1ccc(-c2csc(-c3nc(-c4cccc(Cl)c4)cs3)n2)cc1`: the “% Inhibition” value came to -13% and the Z score is listed as 1.47.
With `C[C@H]1CCN(C(=O)c2cccc3c2CCCN3)[C@@H](C)C1`, the “% Inhibition” value is listed as 12% and the Z score is reported as -1.41.
Take `O=C(c1cccc(-c2noc(C3CCC3)n2)c1)N1CCN(c2ccccc2)CC1`: the “% Inhibition” value is -3% and the Z score is given as 0.4.
On to `CCNc1nc(C)cc(Nc2ccc(NS(=O)(=O)c3c(C)noc3C)cc2)n1`, for which the “% Inhibition” value is on record as 86% and the Z score is -8.65.
Take `CCN(CCn1cccn1)Cc1cncn1C1CC1`: the “% Inhibition” value is listed as -7% and the Z score is 1.49.
For `CN1CCC(N2CCC(CN(Cc3ccncc3)C3CCOCC3)CC2)CC1`, in that order: 0% and 0.
For `c1ccc(-c2cn3c(n2)c(-c2ccc4ccccc4n2)cc2ccccc23)cc1`, in that order: 76% and -4.16.
For the molecule `CC(=O)c1ccc(S(=O)(=O)NC2(C(F)(F)F)CCOCC2)cc1`, the “% Inhibition” value is given as -12% and the Z score came out at 1.89.
Taken in the same sequence, the figures for `CCn1cnc2c(-c3ccccc3)cn(CC(=O)NCc3ccco3)c2c1=O` were -9% and 1.31.
On to `O=C1NCCCN1C1CCN(Cc2ccc(Cl)c(C(F)(F)F)c2)CC1`, for which the “% Inhibition” value was 10% and the Z score stood at -1.75.
`O=C(CCCn1cccn1)NS(=O)(=O)c1ccc2ccccc2c1`: the “% Inhibition” value turned out to be -7% and the Z score is 0.99.
As for `CNC(=O)[C@H](CNC(=O)c1ccc(=O)[nH]n1)Cc1ccc(F)cc1C`, the “% Inhibition” value is listed as -8% and the Z score is listed as 1.4.
For `CCOc1ccc([C@@]2(O)CN3CCCCCC3=[N+]2c2ccc(C)cc2)cc1`, in that order: 1% and -0.19.
In the case of `O=C1C[C@]2(CC2(c2ccccc2)c2ccccc2)C(=O)N1c1cccc(Br)c1`, the “% Inhibition” value worked out at 19% and the Z score is on record as -3.6.
For `Cc1cc(-c2cc(O)cc(CC[C@H]3CCCCN3)c2)ccn1`, in that order: 84% and -8.44.
In the case of `Cc1ccc(S(=O)(=O)N(CC(=O)N[C@@H](C)c2ccccc2)c2cccc(Br)c2)cc1`, the “% Inhibition” value turned out to be 50% and the Z score is -1.08.
Regarding `CCOC1(c2nc(Cc3conc3C)no2)CCCC1`, the “% Inhibition” value is on record as 6% and the Z score is -0.78.
Regarding `O=C(COc1ccc(Br)cc1F)N[C@@H](C(=O)O)c1ccc(F)c(F)c1`, the “% Inhibition” value was -17% and the Z score is on record as 2.1.
With `CCn1c(CN[C@H](c2ccccc2)c2cccs2)nc2cc(S(=O)(=O)N3CCCCC3)ccc21`, the “% Inhibition” value is reported as 14% and the Z score was found to be -1.61.
For `COc1nc(NC[C@H]2CCCN2C(C)C)ncc1F`, in that order: 64% and -12.06.
For `CC(C)[C@@H](C(=O)NCc1cccc(C(F)(F)F)c1)N1CCCS1(=O)=O`, in that order: -4% and 0.83.
For `CC(C)Oc1ccccc1[C@H]1Nc2ccccc2C(c2ccccc2)(c2ccccc2)O1`, in that order: -1% and 0.21.
For `Cc1cc(C)c(CNC(=O)c2cnn(C)c2C)c(=O)[nH]1`, the “% Inhibition” value turned out to be -9% and the Z score is on record as 1.13.
Taken in the same sequence, the figures for `O=C1CN(Cc2nc(-c3ccccc3)nn2C2CCCCC2)CCN1` were -7% and 1.19.
Taken in the same sequence, the figures for `CCN(CC)c1ncc(CN2CC[C@H](NS(C)(=O)=O)C2)s1` were -14% and 1.85.
For `NCc1cccc(C(=O)N2CCc3cc4ccc3[C@@H]2c2cccc(c2)OCCCNC(=O)c2cc(ccc2O)O4)c1`, in that order: 86% and -13.81.
Take `Cc1cnccc1NCCNC1CCN(c2ccc(Cl)cc2)CC1`: the “% Inhibition” value was found to be 99% and the Z score was -17.94.
Taken in the same sequence, the figures for `CC(C)c1noc(CN2CC[C@H](NC(=O)c3ccccn3)[C@@H](O)C2)n1` were -2% and 0.42.
Taken in the same sequence, the figures for `CCOc1cccc(C(=O)N[C@H]2CCN(Cc3ccccn3)C[C@@H]2O)c1` were 2% and -0.4.
Taken in the same sequence, the figures for `Nc1c(S(=O)(=O)c2ccc(Cl)cc2)c2nc3ccccc3nc2n1Cc1ccc(F)cc1` were -2% and 0.21.
With `C[C@@H](CNc1cnc2ccccc2n1)N1CCOCC1`, the “% Inhibition” value is 20% and the Z score is recorded as -2.58.
Taken in the same sequence, the figures for `Cc1cccc(CN(CC2CCN(C3Cc4ccccc4C3)CC2)C[C@H]2CCCO2)n1` were -1% and 0.18.
In the case of `Cc1cc(C)cc(NC(=O)C23CCC(C)(C(=O)C2=O)C3(C)C)c1` (stereo not drawn), the “% Inhibition” value was 9% and the Z score is -1.39.
As for `CC(C)c1nccn1CC(=O)N(C)[C@@H](C)c1ccc(F)c(F)c1`, the “% Inhibition” value is listed as -1% and the Z score came out at 0.13.
Taken in the same sequence, the figures for `CC(C)(C)OC(=O)N1CC2CC1C2C(=O)NCC1CCCO1` (stereo not drawn) were 14% and -1.67.
For `CCC1=Nc2ccccc2N=C(NC(=O)c2ccc(F)cc2)[C@H]1c1ccc(OC)c(OC)c1`, in that order: -11% and 1.75.
On to `CN(C)c1noc(CN2CCc3ccc(F)cc3C2)n1`, for which the “% Inhibition” value stood at 51% and the Z score was -2.97.
In the case of `COc1cccc(Cl)c1CN[C@H]1CCCc2occc21`, the “% Inhibition” value is -24% and the Z score is listed as 2.8.
For `Cc1cccc2[nH]c(COCC(=O)NC[C@H]3CCCN(C)C3)nc12`, in that order: 14% and -1.8.
Taken in the same sequence, the figures for `CN1CCC[C@@H]1CCNC1CCN(c2ccc3c(c2)CCC3)CC1` were 21% and -2.96.
Take `Cc1c(F)cccc1NC(=O)N1CCN(C2=CC3=N[C@@H](C)CN3C=N2)CC1`: the “% Inhibition” value was determined as 57% and the Z score is listed as -7.99.
For `Cc1cc(NC(=O)Cc2ccc(-c3ccccc3)cc2)n(-c2nc3c(c(=O)[nH]2)CCC3)n1`, in that order: -4% and 0.86.
Taken in the same sequence, the figures for `CC(C)(C)OC(=O)N1CC(OC(=O)CC2(CS(C)(=O)=O)CC2)C1` were -13% and 1.78.
For the molecule `COc1ccc(-c2cnc3n2CCCC3)cc1`, the “% Inhibition” value came out at -23% and the Z score is reported as 2.75.
Taken in the same sequence, the figures for `Cc1ccc(OS(=O)(=O)c2ccc3c(c2)NC(=O)CO3)c(Br)c1` were -5% and 0.38.
As for `Cc1cccnc1CCNC(=O)N(C)[C@@H](C)c1ccncn1`, the “% Inhibition” value worked out at -6% and the Z score is given as 1.12.
Take `Cn1cc(S(=O)(=O)NCc2cc(C3CC3)ncn2)cn1`: the “% Inhibition” value is recorded as 16% and the Z score was determined as -2.16.
Taken in the same sequence, the figures for `N[C@H](C(=O)Nc1cncc(Br)c1O)C1CCOCC1` were 10% and -1.45.
For the molecule `CC1C(C(F)(F)F)OCCN1C(=O)NC1CCCC1Cc1ccccn1` (stereo not drawn), the “% Inhibition” value was determined as -4% and the Z score is given as 0.71.
Turning to `O=C1c2ccccc2C(=O)N1Cc1nc(-c2cccnc2)no1`, the “% Inhibition” value was -9% and the Z score worked out at 1.34.
Taken in the same sequence, the figures for `Cc1cc(N(C)C)ccc1NC(=O)CCN1C(=O)c2ccccc2N2C(=O)CC[C@]12C` were 2% and -0.43.
Taken in the same sequence, the figures for `CN1C[C@@H](N)C[C@H]1c1nc(COc2ccc(F)cc2)nn1CC(F)(F)F` were 1% and -0.2.
Take `Cc1ccc(C(F)(F)C(=O)NCCC(=O)NS(C)(=O)=O)cc1`: the “% Inhibition” value was 57% and the Z score is on record as -7.27.
For the molecule `CCN1CCN(c2c(CN(C(=O)Nc3cccc(F)c3)C(C)C)c(C)nn2-c2cccc(F)c2)CC1`, the “% Inhibition” value is recorded as 3% and the Z score was determined as -0.41.
For `Oc1cc(C(F)(F)F)c2cc3c(cc2n1)OCO3`, in that order: 30% and -3.35.
Take `Cc1ccc(CNC(=O)CC2CC2)c2cccnc12`: the “% Inhibition” value is -16% and the Z score came out at 2.46.
For the molecule `COc1nc(-c2cccc(C(=O)N3C[C@@H]4CC[C@H](C3)C(=O)N4)c2)ncc1F`, the “% Inhibition” value is 68% and the Z score was -12.2.
Regarding `NC(=O)Cc1ccc(Cl)cc1Cl`, the “% Inhibition” value was -10% and the Z score is 1.37.

One may read the % Inhibition as the drop in the measured response relative to a control, in per cent.

The record behind these values is ChEMBL document CHEMBL4888484, “Replenishing the malaria drug discovery pipeline: Screening and hit evaluation of the MMV Hit Generation Library 1 (HGL1) against asexual blood stage Plasmodium falciparum ,using a nano luciferase reporter read-out” (2022).
